Source: PubChem BioAssay (NCATS)
Records with an inconclusive call do not appear. The source made the active and inactive calls. Unless noted, the call rests on the fitted dose curve; in most records, active means well fitted curve in the direction sought with a large enough effect; inconclusive means small, poorly fitted or top-dose-only effect, or another doubt; inactive means no such curve, though single readings can be large; an effect the other way counts as inactive or inconclusive.

Columns and labels:
[1] = molecular target: Lysosomal acid glucosylceramidase (Homo sapiens) (UniProt P04062); experiment: Glucocerebrosidase-p2 (AID 348; in the data active means potency below about 10 µM; further: potency means the concentration at half of the fitted maximal effect); conditions: purified GBA, blue fluorogenic substrate, 40 min
Chain of Lysosomal acid glucosylceramidase (Homo sapiens) (P04062 whole entry, looked up): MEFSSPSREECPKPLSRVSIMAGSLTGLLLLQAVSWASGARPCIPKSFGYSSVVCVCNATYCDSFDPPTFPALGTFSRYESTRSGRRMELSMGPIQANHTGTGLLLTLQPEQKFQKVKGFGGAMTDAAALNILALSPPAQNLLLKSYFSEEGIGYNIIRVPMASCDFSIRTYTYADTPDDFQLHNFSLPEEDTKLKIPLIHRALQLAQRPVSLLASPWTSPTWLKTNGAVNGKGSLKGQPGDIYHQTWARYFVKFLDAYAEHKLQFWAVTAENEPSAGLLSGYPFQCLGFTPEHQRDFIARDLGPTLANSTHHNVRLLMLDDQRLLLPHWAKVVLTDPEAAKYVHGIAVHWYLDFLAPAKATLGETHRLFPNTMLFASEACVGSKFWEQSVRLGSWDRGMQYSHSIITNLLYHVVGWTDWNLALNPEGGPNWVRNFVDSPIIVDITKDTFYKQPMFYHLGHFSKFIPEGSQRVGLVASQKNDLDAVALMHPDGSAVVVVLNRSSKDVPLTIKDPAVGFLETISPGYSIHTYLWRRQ
Method in brief: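 Compounds titrated from 0.6 nM upwards against 0.2 nM enzyme in pH 5.9 citric acid/KH2PO4, taurocholate, tween-20; blue fluorogenic substrate 80 uM, 40 min room temperature, stopped and read Ex 365/Em 440 for AC50.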

[2] = molecular target: Cytochrome P450 1A2 (Homo sapiens) (UniProt P05177); experiment: p450-cyp1a2 (AID 410; calls by dose curve; further: potency means the concentration at half of the fitted maximal effect;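 on activity change, negative = inhibition: -100% = full effect of reference inhibitor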); conditions: recombinant CYP1A2, luciferin-ME demethylation, luminescence; series mostly up to 57 µM
Chain of Cytochrome P450 1A2 (Homo sapiens) (P05177 whole entry, looked up): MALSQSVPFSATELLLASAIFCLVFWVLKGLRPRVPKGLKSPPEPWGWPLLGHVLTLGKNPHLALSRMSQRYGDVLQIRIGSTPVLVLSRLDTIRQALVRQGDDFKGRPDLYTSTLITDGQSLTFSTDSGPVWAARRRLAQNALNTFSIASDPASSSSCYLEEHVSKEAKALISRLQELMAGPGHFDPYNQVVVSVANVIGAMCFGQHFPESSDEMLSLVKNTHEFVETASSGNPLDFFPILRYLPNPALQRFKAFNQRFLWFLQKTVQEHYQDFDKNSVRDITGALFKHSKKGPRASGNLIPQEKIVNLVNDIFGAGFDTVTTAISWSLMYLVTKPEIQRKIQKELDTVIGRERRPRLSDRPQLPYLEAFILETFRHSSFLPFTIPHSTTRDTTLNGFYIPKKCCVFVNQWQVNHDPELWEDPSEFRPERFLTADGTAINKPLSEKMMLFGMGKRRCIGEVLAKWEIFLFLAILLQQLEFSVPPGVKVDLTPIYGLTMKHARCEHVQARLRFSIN
Method in brief: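 20nM CYP1A2 with 100uM Luciferin-ME (at Km) in 100mM KPO4; compound preincubated 10 min, NADPH regeneration added, 60 min at room temperature. Luciferin quantified by luminescence after detection reagent; normalized to 57 uM furafylline.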

[3] = molecular target: Glucocorticoid receptor (Homo sapiens) (UniProt P04150); experiment: GR-GFP Redistribution (AID 450;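 active means compounds whose dose series gives a full or clear partial fitted curve of increased nuclear translocation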; further: potency means the concentration at half of the fitted maximal effect); conditions: U2OS GR-GFP nuclear translocation, laser cytometry, 2 h
Chain of Glucocorticoid receptor (Homo sapiens) (P04150 whole entry, looked up, the tested form may be a part): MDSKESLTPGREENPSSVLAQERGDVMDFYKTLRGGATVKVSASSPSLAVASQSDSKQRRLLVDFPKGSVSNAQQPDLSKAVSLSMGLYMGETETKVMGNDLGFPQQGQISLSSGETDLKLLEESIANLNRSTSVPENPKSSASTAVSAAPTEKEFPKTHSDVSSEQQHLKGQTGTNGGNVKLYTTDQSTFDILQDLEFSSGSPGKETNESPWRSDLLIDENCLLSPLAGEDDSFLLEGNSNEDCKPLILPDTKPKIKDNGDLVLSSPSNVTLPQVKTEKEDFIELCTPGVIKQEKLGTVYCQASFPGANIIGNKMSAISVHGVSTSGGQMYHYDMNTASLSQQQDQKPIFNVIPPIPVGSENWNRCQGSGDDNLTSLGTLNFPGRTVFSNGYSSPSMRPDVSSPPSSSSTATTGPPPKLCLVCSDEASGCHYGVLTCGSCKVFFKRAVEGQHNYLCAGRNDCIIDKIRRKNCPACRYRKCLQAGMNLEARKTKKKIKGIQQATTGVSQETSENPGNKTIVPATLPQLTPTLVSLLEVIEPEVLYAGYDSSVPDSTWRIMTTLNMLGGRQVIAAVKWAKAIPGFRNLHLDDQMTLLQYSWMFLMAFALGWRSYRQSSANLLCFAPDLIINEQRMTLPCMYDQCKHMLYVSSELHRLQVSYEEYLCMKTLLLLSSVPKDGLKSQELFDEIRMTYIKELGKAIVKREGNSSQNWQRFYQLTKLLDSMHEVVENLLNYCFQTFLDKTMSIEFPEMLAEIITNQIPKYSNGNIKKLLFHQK

[4] = molecular target: Glucocorticoid receptor (Homo sapiens) (UniProt P04150); experiment: GR-EFC Redistribution (AID 451; calls by dose curve; further: potency means the concentration at half of the fitted maximal effect); conditions: CHO-K1 GR-EFC translocation, beta-gal luminescence, 2 h
Method in brief: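 CHO-K1 cells stably expressing nuclear-localized β-gal enzyme acceptor and GR fused C-terminally to the enzyme donor fragment; ligand-driven nuclear translocation restores β-gal by complementation. Compounds titrated up to 46 uM final, 2 h at 37 °C; luminescence read.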

[5] = molecular target: Mitogen-activated protein kinase 10 (Mus musculus) (UniProt Q61831); experiment: JNK3 AlphaScreen Assay (AID 530; active means well fitted curve in either direction with a large enough effect, not every such curve was filed as active;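 further: kinase came from lysate of stimulated human HepG2 cells; signal reports phosphorylation of biotinylated GST-cJun 1-79 at Ser73 with 10 µM ATP; on the % scale 0 is the no-effect control and ±100 the full control effect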); conditions: JNK3 lysate, c-Jun phosphorylation; series mostly up to 57.1 µM
Method in brief: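 Inhibitors reduce antibody binding to phosphorylated biotin-cJun, lowering AlphaScreen luminescence. Lysates from HepG2 cells pre-activated by IL-1beta plus TNF-alpha supplied JNK3; compounds were titrated.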

[6] = molecular target: 3',5'-cyclic-AMP phosphodiesterase 4B (Homo sapiens) (UniProt Q07343); experiment: qHTS Assay for Inhibitors of PDE-IV (AID 607; active means well fitted activation curve with a large enough effect in the main read-out, with a control signal flat, not every such curve was filed as active; further: % of control where 0% means no effect); conditions: HEK293 ACTOne CNG channel cells, membrane potential fluorescence; series mostly up to 22.9 µM
Chain of 3',5'-cyclic-AMP phosphodiesterase 4B (Homo sapiens) (Q07343 whole entry, looked up): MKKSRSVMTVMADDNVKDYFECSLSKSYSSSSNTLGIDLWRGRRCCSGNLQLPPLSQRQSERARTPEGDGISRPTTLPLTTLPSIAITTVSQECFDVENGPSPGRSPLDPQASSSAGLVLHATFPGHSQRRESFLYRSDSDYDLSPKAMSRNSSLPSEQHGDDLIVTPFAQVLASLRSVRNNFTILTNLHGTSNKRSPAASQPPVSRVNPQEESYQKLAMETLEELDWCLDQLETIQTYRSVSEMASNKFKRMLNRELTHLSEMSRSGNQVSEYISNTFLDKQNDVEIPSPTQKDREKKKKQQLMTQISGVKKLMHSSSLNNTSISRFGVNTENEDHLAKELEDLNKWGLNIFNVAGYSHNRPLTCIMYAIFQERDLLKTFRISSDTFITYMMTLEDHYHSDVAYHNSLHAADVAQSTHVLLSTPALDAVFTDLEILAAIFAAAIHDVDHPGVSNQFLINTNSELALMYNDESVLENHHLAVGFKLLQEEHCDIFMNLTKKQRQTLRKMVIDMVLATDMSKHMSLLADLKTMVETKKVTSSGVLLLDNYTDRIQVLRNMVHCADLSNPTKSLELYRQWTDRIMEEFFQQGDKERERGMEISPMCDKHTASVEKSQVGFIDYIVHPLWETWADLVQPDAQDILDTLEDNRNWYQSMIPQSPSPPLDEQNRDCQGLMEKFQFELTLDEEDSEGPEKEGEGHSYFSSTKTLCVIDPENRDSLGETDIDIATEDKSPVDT
Method in brief: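 The readout is membrane depolarisation from a cAMP-sensing CNG channel, detected with a potential dye at ex 535/em 590. Cells were HEK293-derived (endogenous PDE-IV) at 1000 cells/well, titrated up to 22.9 uM final.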

[7] = molecular target: Cytochrome P450 3A4 (Homo sapiens) (UniProt P08684); experiment: qHTS Assay for Activators of Cytochrome P450 3A4 (AID 885); conditions: recombinant CYP3A4, Luciferin-PPXE luminescence, 60 min; series mostly up to 57.1 µM; further: nearly all actives have a fitted effect of over 65% in size
Chain of Cytochrome P450 3A4 (Homo sapiens) (P08684 whole entry, looked up): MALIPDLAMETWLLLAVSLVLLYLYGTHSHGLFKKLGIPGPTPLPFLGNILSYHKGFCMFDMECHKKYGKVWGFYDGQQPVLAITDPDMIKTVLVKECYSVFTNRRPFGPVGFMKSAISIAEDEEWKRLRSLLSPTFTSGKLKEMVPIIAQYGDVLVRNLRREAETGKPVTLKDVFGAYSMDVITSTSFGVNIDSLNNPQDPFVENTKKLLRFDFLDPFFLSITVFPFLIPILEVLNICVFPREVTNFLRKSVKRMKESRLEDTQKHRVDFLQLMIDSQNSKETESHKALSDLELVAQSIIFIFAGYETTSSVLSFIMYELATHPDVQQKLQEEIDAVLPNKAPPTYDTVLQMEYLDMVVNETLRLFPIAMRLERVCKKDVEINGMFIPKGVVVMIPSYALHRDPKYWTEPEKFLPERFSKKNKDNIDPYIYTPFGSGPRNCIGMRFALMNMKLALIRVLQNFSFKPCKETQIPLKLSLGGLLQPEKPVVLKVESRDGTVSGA
Method in brief: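 Steps: enzyme/substrate mix dispensed; compound added, 10 min RT; NADPH regeneration solution added, 60 min RT; luciferin detection buffer stops reaction; 20 min later luminescence measured.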

[8] = qHTS Assay for Identification of Small Molecule Agonists for Hypoxia Response Element Signaling Pathway (AID 914; active means well fitted activation curve with a large enough effect in the signal ratio, with a control signal flat, not every such curve was filed as active; the % refers to the signal ratio; further: potency means the concentration at half of the fitted maximal effect); conditions: ME-180 HRE-bla reporter, beta-lactamase ratio, CoCl2, 17 h; activation: stronger effect = higher value
Method in brief: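 HRE-bla ME-180 cells, overnight plating in Opti-MEM with 0.5% dialyzed FBS; cpd titration + EC50 CoCl2, 17 h, 37 degrees Celsius; CCF4 2.5 h RT; 460/530 nm ratio; AC50.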

[9] = qHTS Assay for Lipid Storage Modulators (AID 1519; calls by dose curve); conditions: Drosophila S3 cells, BODIPY lipid droplet/cell ratio, laser cytometry, cells loaded with oleic acid; for activity change, negative = inhibition: at 57.5 µM (top of the series)
Method in brief: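 Cells seeded at 5,000 per well were treated with compounds over a concentration series and loaded with oleic acid (400 uM, as added). Lipid droplet fluorescence (488 nm excitation, 500-530 nm channel) was read by laser-scanning cytometry and normalized to 20 uM Triacsin C.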

[10] = molecular target: Dual specificity protein kinase CLK4 (Homo sapiens) (UniProt Q9HAZ1); experiment: qHTS Assay for Inhibitors of CDC-like Kinase 4 (Kinase-Glo Assay) (AID 1770); conditions: recombinant Clk4, Kinase-Glo ATP depletion luminescence; series mostly up to 66.7 µM; further: nearly all actives have a fitted effect of over 65% in size; further: potency means the concentration at half of the fitted maximal effect
Chain of Dual specificity protein kinase CLK4 (Homo sapiens) (Q9HAZ1 whole entry, looked up): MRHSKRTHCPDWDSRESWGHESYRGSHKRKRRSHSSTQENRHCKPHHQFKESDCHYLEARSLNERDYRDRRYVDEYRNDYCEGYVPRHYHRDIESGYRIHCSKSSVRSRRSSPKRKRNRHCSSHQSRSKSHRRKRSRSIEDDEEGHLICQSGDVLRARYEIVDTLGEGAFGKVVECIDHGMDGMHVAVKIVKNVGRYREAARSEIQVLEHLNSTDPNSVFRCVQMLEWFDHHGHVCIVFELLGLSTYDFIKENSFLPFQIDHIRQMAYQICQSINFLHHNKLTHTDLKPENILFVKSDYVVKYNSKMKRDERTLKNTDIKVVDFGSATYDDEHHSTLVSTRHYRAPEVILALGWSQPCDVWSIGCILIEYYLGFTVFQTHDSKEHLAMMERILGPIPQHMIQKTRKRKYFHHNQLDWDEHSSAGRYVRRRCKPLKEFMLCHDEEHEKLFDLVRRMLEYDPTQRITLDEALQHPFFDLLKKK
Method in brief: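 Readout: Kinase-Glo luminescence from ATP left after a 4.5 h room-temperature reaction of 25 nM Clk4 with 100 uM RS peptide and 1 uM ATP (final). Buffer: 25 mM Tris pH 7.5, 10 mM MgCl2.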

[11] = molecular target: Dual specificity protein kinase CLK4 (Homo sapiens) (UniProt Q9HAZ1); experiment: qHTS Assay for Inhibitors of CDC-like Kinase 4 (ADP-Glo Assay) (AID 1771); conditions: recombinant CLK4, ADP-Glo luminescence; series mostly up to 80 µM; further: nearly all actives have a fitted effect of over 70% in size; further: potency means the concentration at half of the fitted maximal effect
Method in brief: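 25 nM Clk4 with 100 uM RS repeat peptide and 1 uM ATP (final) in buffer with 2 mM MgCl2, 0.5 mM EGTA, 2.5 mM DTT, 0.01% Triton X-100; 1 h at room temperature; ADP-Glo luminescence for ADP formed.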

[12] = molecular target: Dual specificity protein kinase CLK4 (Homo sapiens) (UniProt Q9HAZ1); experiment: qHTS Assay for Inhibitors of CDC-like Kinase 4 (ADP-FP Assay) (AID 1795); conditions: Transcreener ADP fluorescence polarization; series mostly up to 50 µM; further: nearly all actives have a fitted effect of over 60% in size; further: potency means the concentration at half of the fitted maximal effect
Method in brief: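 FP readout: Orange Transcreener ADP2 tracer (4 nM) plus ADP antibody, read after 30 min at room temperature. Kinase step: 6.25 nM Clk4, 100 uM RS peptide, 1 uM ATP, pH 7.5, 1 h.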

[13] = molecular target: Ubiquitin carboxyl-terminal hydrolase 1 (Homo sapiens) (UniProt O94782); experiment: Inhibitors of USP1/UAF1: Pilot qHTS (AID 504865); conditions: purified USP1/UAF1, Ub-rhodamine cleavage fluorescence; series mostly up to 54.9 µM;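 further: rhodamine fluorescence freed from ubiquitin-rhodamine substrate followed over time; top concentration of the series differs between compounds; on the % scale 0 is the no-effect control and ±100 the full control effect; nearly all actives have a fitted effect of over 35% in size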
Chain of Ubiquitin carboxyl-terminal hydrolase 1 (Homo sapiens) (O94782 whole entry, looked up): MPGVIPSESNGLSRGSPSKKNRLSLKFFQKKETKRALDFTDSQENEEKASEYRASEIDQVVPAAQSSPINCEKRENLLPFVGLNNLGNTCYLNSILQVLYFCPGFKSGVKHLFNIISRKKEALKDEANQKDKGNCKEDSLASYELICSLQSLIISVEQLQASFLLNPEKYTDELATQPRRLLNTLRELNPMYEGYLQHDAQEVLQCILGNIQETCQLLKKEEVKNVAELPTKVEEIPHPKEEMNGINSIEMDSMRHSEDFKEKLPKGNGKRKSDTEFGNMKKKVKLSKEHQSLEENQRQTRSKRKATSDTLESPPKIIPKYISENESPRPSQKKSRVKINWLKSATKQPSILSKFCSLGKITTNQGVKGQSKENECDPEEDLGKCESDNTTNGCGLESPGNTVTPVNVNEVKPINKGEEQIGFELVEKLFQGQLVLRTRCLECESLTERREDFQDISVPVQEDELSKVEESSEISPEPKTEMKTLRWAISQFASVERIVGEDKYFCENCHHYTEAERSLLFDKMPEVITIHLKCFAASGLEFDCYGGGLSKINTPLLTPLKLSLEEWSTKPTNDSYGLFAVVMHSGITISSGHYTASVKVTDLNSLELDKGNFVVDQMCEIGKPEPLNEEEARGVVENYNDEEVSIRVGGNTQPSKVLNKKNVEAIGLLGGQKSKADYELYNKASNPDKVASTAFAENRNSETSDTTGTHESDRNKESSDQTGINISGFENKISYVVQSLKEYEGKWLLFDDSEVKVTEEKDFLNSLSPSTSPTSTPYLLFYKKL
Method in brief: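 1nM USP1/UAF1 + cpd, 15 min RT; start w/ Ub-Rho 150nM final; kinetic FL 480/540 nm, 6 reads q60 s. Buffer 50mM HEPES pH 7.8, 0.5mM EDTA, 1mM TCEP, 0.01% Tween-20, 0.1 mg/ml BSA.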

[14] = Primary qHTS for small molecule stabilizers of the endoplasmic reticulum resident proteome: Secreted ER Calcium Modulated Protein (SERCaMP) assay (AID 1508630); conditions: SH-SY5Y GLuc-SERCaMP (Gaussia luciferase released on ER calcium loss) secretion, thapsigargin, luminescence; series mostly up to 38.4 µM; further: on the % scale 0 is the no-effect control and ±100 the full control effect
Method in brief: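 GLuc-SERCaMP-expressing SH-SY5Y cells, pretreated 16 h with compound, are challenged with thapsigargin to empty ER calcium stores; after 4 h, coelenterazine is added directly to the medium and luminescence is imaged.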

[15] = molecular target: Cytochrome P450 3A4 (Homo sapiens) (UniProt P08684); experiment: qHTS Assay for Inhibitors and Substrates of Cytochrome P450 3A4 (AID 884); conditions: recombinant CYP3A4, Luciferin-PPXE luminescence; series mostly up to 57.1 µM; further: on the % scale 0 is the no-effect control and ±100 the full control effect; nearly all actives have a fitted effect of over 50% in size
Method in brief: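 20 nM human CYP3A4 with 25 uM Luciferin-PPXE (at KM) in 200 mM KPO4, preincubated 10 min with compound; NADPH regeneration started a 60 min RT reaction. Luciferin detected by luminescence, normalized to 57 uM ketoconazole as full inhibition.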

[16] = NFAT Signaling Pathway (AID 444; active means well fitted curve in either direction with a large enough effect, not every such curve was filed as active;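 further: carbachol stimulus at about its EC50 of 1 µM final; on the % scale 0 is the no-effect control and ±100 the full control effect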); conditions: Jurkat NFAT-bla M1, carbachol, beta-lactamase ratio, 5 h; at 7.69 µM (top of the series) unless noted
Method in brief: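 Jurkat cells carrying an NFAT-driven β-lactamase reporter and co-transfected muscarinic M1 receptor were treated with compound plus carbachol (1 uM final, an EC50 level) for 5 h at 37 °C. CCF4 loading followed for 1 h at RT; 460/530 nm ratio gave %activity.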

[17] = Stat Signaling Pathway (AID 446; active means well fitted curve in either direction with a large enough effect, not every such curve was filed as active;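 further: ME-180 cervical cancer cells given 40 pM IL-6 alongside compound; SIE-controlled beta-lactamase reporter measured as 460/530 nm FRET emission ratio; on the % scale 0 is the no-effect control and ±100 the full control effect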); conditions: ME-180 SIE beta-lactamase reporter, IL-6 stimulated, 5 h; at 7.69 µM (top of the series) unless noted
Method in brief: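 Screening format detects activators and inhibitors alike: ME-180 SIE-bla cells stimulated at 40 pM IL-6 for 5 hrs with compound, then dual-emission beta-lactamase read at 405 nm excitation.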

[18] = AP1 Signaling Pathway (AID 357; active means well fitted curve in either direction with a large enough effect, not every such curve was filed as active; further: on the % scale 0 is the no-effect control and ±100 the full control effect); conditions: ME-180 (cervical carcinoma) AP-1-bla reporter, EGF-induced, beta-lactamase ratio, 5 h; at 7.69 µM (top of the series) unless noted
Method in brief: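 AP-1-bla ME-180 cells with beta-lactamase reporter under AP-1 response element, stimulated with EC50 EGF; compounds titrated, 5 hours at 37 degrees Celsius. CCF4 read at 460/530 nm ratio; positive and negative modulators judged by AC50.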

[19] = measured here: cell count channel max response
[20] = measured here: lipid channel max response

O=c1c(-c2ccc(F)cc2)nc2cnc(N3CCNCC3)nc2n1C1CC1
28.4%: max response [9, 20]
26.5%: max response [9, 19]
inactive: Potency [1] > 11.4 µM | Potency [3] > 9.22 µM | Potency [4] > 46 µM | outcome [5] | Potency [6] | Potency [7] | activity change, negative = inhibition [9] 2.85% | Potency [10] | Potency [11] | Potency [12] | Potency [13] | Potency [14]
active: Potency [2] 2.51 µM | Potency [8] 2.51 µM

CN(C)c1ncc2nc(-c3ccc(F)cc3)c(=O)n(Cc3ccc(F)cc3)c2n1
25.7%: max response [9, 20]
inactive: Potency [1] > 11.4 µM | Potency [2] | Potency [3] > 9.22 µM | Potency [4] > 46 µM | outcome [5] | Potency [6] | Potency [15] | activity change, negative = inhibition [9] 5.32% | Potency [10] | Potency [11] | Potency [12] | Potency [13] | Potency [14]
active: Potency [8] 3.16 µM
19.6%: max response [9, 19]

COc1ccc(-c2nc3cnc(Oc4cccc(Cl)c4)nc3n(C3CC3)c2=O)cc1
-15.3%: max response [9, 19]
-19.7%: max response [9, 20]
inactive: Potency [1] > 11.4 µM | activity change, negative = inhibition [16] -3.56% | activity, negative = inhibition [17] 15% | Potency [3] > 9.22 µM | Potency [4] > 46 µM | outcome [5] | Potency [6] | activity change, negative = inhibition [9] -3.67% | Potency [10] | Potency [11] | Potency [12] | Potency [13] | Potency [14]

COc1ccc(-c2nc3cnc(Oc4cccc(Cl)c4)nc3n(CCC#N)c2=O)cc1
inactive: Potency [1] > 11.4 µM | activity change, negative = inhibition [18] -19.7% | activity, negative = inhibition [17] -7.46% | Potency [3] > 9.22 µM | Potency [4] > 46 µM | outcome [5] | Potency [6] | activity change, negative = inhibition [9] 2.97% | Potency [10] | Potency [11] | Potency [12] | Potency [14]
14.8%: max response [9, 20]
13.8%: max response [9, 19]

COCCn1c(=O)cnc2cnc(Nc3cccc(OC)c3)nc21
-29.7%: max response [9, 20]
-13.4%: max response [9, 19]
active: Potency [2] 0.794 µM | Potency [10] 2.24 µM | Potency [11] 1.78 µM | Potency [12] 1.26 µM
inactive: Potency [1] > 11.4 µM | activity change, negative = inhibition [16] -0.925% | Potency [3] > 9.22 µM | Potency [4] > 46 µM | outcome [5] | Potency [6] | Potency [7] | activity change, negative = inhibition [9] -15.5% | Potency [13] | Potency [14]

COc1cccc(Cn2c(=O)c(-c3cc(F)cc(F)c3)nc3cnc(N(C)C)nc32)c1
active: activity, negative = inhibition [17] 91.4% [activator] | Potency [8] 0.398 µM
19.9%: max response [9, 19]
inactive: Potency [1] > 11.4 µM | Potency [2] | Potency [3] > 9.22 µM | Potency [4] > 46 µM | outcome [5] | Potency [6] | activity change, negative = inhibition [9] -0.73% | Potency [10] | Potency [11] | Potency [12] | Potency [13] | Potency [14]
18.8%: max response [9, 20]

COCCn1c(=O)cnc2cnc(Nc3ccccc3)nc21
-2.6%: max response [9, 19]
inactive: Potency [1] > 11.4 µM | Potency [3] > 9.22 µM | Potency [4] > 46 µM | outcome [5] | Potency [6] | activity change, negative = inhibition [9] -9% | Potency [13] | Potency [14]
active: Potency [2] 1 µM | Potency [10] 3.55 µM | Potency [11] 3.16 µM | Potency [12] 2.82 µM
-12.1%: max response [9, 20]
